Shown are actives, neighbours in structure and some others; about 3.1% of the full set was active somewhere.
ELG1 DNA repair: inhibitors of ELG1-dependent DNA repair in HEK293T cells; hit rate 2.3% among 330,000; AID 504467; HEK293T ELG1-luciferase reporter, luminescence, 16 h; DNA damage induced by 5-fluorouridine; Potency, µM (highest dose often 46.1 µM), for inactives: top-dose activity change, negative = inhibition, actives largely listed as inhibitors; note: potency is the fitted concentration of half-maximal effect; % is set by controls: 0 for no effect and ±100 for the full control effect; nearly all actives have a fitted effect of over 55% in size
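HEK293T cells expressing luciferase-tagged ELG1 (2,000/well) received 5-Fluorouridine plus compound or DMSO for 16 hr at 37 °C. Luciferase was read by ONE-Glo luminescence after 30 min at room temperature.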
BRCA1 expr act: BRCA1 expression activation | Potency, µM (titrated, usually from 46.1 µM), for inactives: top-dose activation, most hits filed as activators | MCF7-BRCA1-FFLuc reporter, luminescence, 48 h; response scale: scaled: vehicle 0%, 10 µM genistein 100% | hit rate 1.1% among 380,000; note: potency is the fitted concentration of half-maximal effect; nearly all actives have a fitted effect of over 80% in size
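48 h compound treatment of MCF7-BRCA1-FFLuc cells (phenol-red free MEM, 37 °C), then 15 min with luciferase substrate and luminescence imaging.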
IL2 activator: activators of IL-2; IL-2 activation reporter assay, cell-based qHTS; stimulated with anti-CD3/CD4/CD28 beads; in transgenic mouse T cells; activation, % (series mostly up to about 46 µM); hit rate 0.065% among 360,000; AID 652025; in the data active = activation above about 50%; inconclusive = mostly about 30% to 49%; note: 0% is about no effect
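EGFP and DsRed fluorescence is measured by plate cytometry in unstimulated transgenic mouse T cells exposed to compound for 60 minutes, then stimulated 18 hours at 37 degrees C with anti-CD3/anti-CD4 beads plus anti-CD28.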
Nrf2 ARE act: Nrf2 pathway activation; hit rate 0.31% among 410,000; AREc32 ARE-luciferase reporter (MCF7-derived line), luminescence, 24 h; Potency, µM (top dose mostly 46.1 µM), inactives show at the highest dose activation, actives largely listed as activators; note: potency is the fitted concentration of half-maximal effect; % of control where 0% means no effect; nearly all actives have a fitted effect of over 65% in size
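For detection, Steady-Glo was added and plates sat 30 min at RT; before that, AREc32_Fluc cells grown overnight in OPTI-MEM/5% FBS had been treated with 23 nL compound for 24 hr at 37 deg C.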
Active calls of the source: *; ? = inconclusive; . = no result shown; [ ] = dose if it differs, or a comment. Unless noted, calls come from the whole dose curve; as a rule, active = well fitted curve in the direction sought with a large enough effect; inconclusive = small, poorly fitted or top-dose-only effect, or another doubt; inactive = no such curve, though single readings can be large; an effect the other way counts as inactive or inconclusive.

SMILES	ELG1 DNA repair	BRCA1 expr act	IL2 activator	Nrf2 ARE act
O=[N+]([O-])c1cc(C=NN2CCCCCC2)ccc1Cl	.	2.8µM*	-1	7%
Cc1cc(C)c2c(CN(C)Cc3ccccc3)cc(=O)oc2c1	.	13µM*	0	0%
Cc1ccc(C)c(NC(=O)Nc2ccc3c(c2)OCO3)c1	?	92%	0	0%
COc1ccc(-c2cc(-c3ccccc3)nc(Cl)n2)cc1OC	18µM*	3%	-3	1%
NS(=O)(=O)Nc1c(Br)cc(Br)c2cccnc12	.	-1%	.	.
C(=Nc1ccc(/C=C/c2ccnc3ccccc23)cc1)c1ccco1	.	10%	.	.
CCCn1c(N)c(C(=O)COC(=O)COc2ccc(Cl)c(C)c2)c(=O)n(C)c1=O	13%	17%	-1	0%
O=C(/C=C/c1cn(-c2ccccc2)nc1-c1ccc2c(c1)OCCO2)NCCO	?	-10%	2	2%
O=[N+]([O-])c1ccc(-n2cnc3ccccc32)c([N+](=O)[O-])c1	23µM*	-22%	0	1%
COc1ccc(-n2c(C)nc3c(cnn3-c3ccc(Cl)cc3)c2=O)cc1	18µM*	-42%	-3	0%
O=C1N2CCCCC1(Sc1ccccc1)CCC2 (configuration not stated)	.	31%	1	-1%
CCn1c(-c2cc(-c3cc(OC)ccc3OC)nc3ccccc23)n[nH]c1=S	6.5µM*	-30%	-2	0%
CCN(CC)S(=O)(=O)c1cc(C(=O)Nc2cc(Cl)ccc2N2CCN(C)CC2)ccc1Cl	18µM*	-3%[1.84 µM]	-2	0%
CCOc1ccc(CCn2c3c(c(=O)[nH]c2=O)C(NC(=O)c2ccccc2)(C(F)(F)F)C(=O)N3)cc1OCC (configuration not stated)	.	3%	.	-1%
Cn1nccc1C(=O)Nc1ccc2c(c1)OCO2	?	13µM*	-4	1%
CCc1cccc(NC(=O)CN(c2ccc(C)cc2)S(=O)(=O)c2cccs2)c1	.	-63%	.	1%
COc1ccccc1CNC(=O)c1ccc(CSc2nc3ccncc3n2Cc2cccc(F)c2)cc1	.	.	.	6%
CCc1ccc(S(=O)(=O)Nc2cccc(C3OCCCO3)c2)cc1	12µM*	-9%	0	0%
CCOc1cc(C(=O)NCCN2C(=O)S/C(=C\c3cccnc3)C2=O)cc(OCC)c1OCC	18µM*	25%	0	-1%
CC(=O)c1cccc(NC(=O)c2cc(S(=O)(=O)N3CCCCC3)ccc2N2CCOCC2)c1	.	-18%	-3	4%
COc1ccc(/C(N)=N/OC(=O)Cc2cccs2)cc1	?	8.9µM*	-4	2%
O=C1c2cccc3cccc(c23)C(=O)N1CCN1CCN(CC(O)COc2ccc3ccccc3c2)CC1 (configuration not stated)	9.2µM*	-74%	-2	0%
Cc1ccc(C)c(-n2nnnc2Sc2nnnn2-c2ccccc2)c1	21µM*	-46%	-1	-2%
CC(=O)c1cccc(NC(=O)COc2ccccc2C(=O)c2cc(C#N)c(=O)n(C3CCCCC3)c2)c1	10µM*	-39%	1	0%
Cn1c(SCc2ccc(F)cc2)nnc1-c1cccs1	?	4.5µM*	-2	0%
SMILES	ELG1 DNA repair	BRCA1 expr act	IL2 activator	Nrf2 ARE act
CCCn1c(NCc2cccc(OC)c2O)nc2ccccc21	?	6.3µM*	0	3%
Cc1cc(C)nc(NC(=O)c2cccc(Br)c2)n1	-2%	29%	-2	0%
O=C(N/N=C1\CCc2ccccc21)c1ccc(O)cc1	?	2µM*	0	-1%
CCn1c(-c2cc(-c3ccc(C)cc3)nc3ccccc23)n[nH]c1=S	-4%	12%	-2	0%
FC(F)(F)Oc1ccccc1C(c1nnnn1-c1ccc2c(c1)OCCO2)N1CCN(C/C=C/c2ccccc2)CC1 (configuration not stated)	.	-31%	-1	6%
CC1CCCN(c2ccc(C(=O)NCc3cccs3)cn2)C1 (configuration not stated)	?	10µM*	0	4%
O=C(OCC(=O)N1CCCC1)c1c[nH]c2ccccc12	?	38%	0	2%
Cc1ccc(Nc2ncnc3ccccc23)cc1	?	5.6µM*	-1	2%
NC(c1csc(Nc2ncccn2)n1)c1ccccc1Cl (configuration not stated)	.	-10%	0	0%
Cc1ccc(Cn2c(CN(C)Cc3ccccc3)nc3c2c(=O)n(C)c(=O)n3C)cc1	?	-46%	-1	3%
